What all share (details): mRNA level, 48 h; actives raise or lower the signal
Read-out in assay [1]: Lipase C (LIPC), LIPC (gene 3990)
The assay is described as follows: LTEA_HepaRG_LIPC: Life Technologies and Expression Analysis (LTEA) Assay for Lipase C (LIPC) using HepaRG (AID 2283514). The method in brief: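 HepaRG cells, 48 h after plating, treated in duplicate for 48 h in serum-free induction medium over 8 half-log concentrations from 100 uM, 0.5% DMSO. LIPC mRNA by TaqMan qRT-PCR normalized to ACTB/GAPDH/POLR2A; bidirectional fit versus DMSO.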

Read-out in assay [2]: MicroRNA 122 (MIR122), gene 406906
Kind of assay: LTEA_HepaRG_MIR122: Life Technologies and Expression Analysis (LTEA) Assay for MicroRNA 122 (MIR122) using HepaRG (AID 2283516). Also: the transcript read is the microRNA miR-122. The method in brief:
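Differentiated human HepaRG cells were exposed 48 h in serum-free induction medium to eight half-log concentrations (top 100 uM, 0.5% DMSO). Transcript level was measured by TaqMan qRT-PCR, normalized to ACTB, GAPDH and POLR2A, and fitted bidirectionally versus DMSO.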

Read-out in assay [3]: matrix metalloproteinase-10 (MMP10), MMP10 (gene 4319)
Kind of assay: LTEA_HepaRG_MMP10: Life Technologies and Expression Analysis (LTEA) Assay for matrix metalloproteinase-10 (MMP10) using HepaRG (AID 2283517). The method in brief: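 Differentiated HepaRG cells in serum-free induction medium exposed 48 h in duplicate to 8-point half-log series up to 100 uM in 0.5% DMSO. mRNA quantified by qRT-PCR, normalised to ACTB, GAPDH, POLR2A; bidirectional fit versus DMSO.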

Read-out in another assay: MYC, MYC (gene 4609)
The assay is described as follows: LTEA_HepaRG_MYC: Life Technologies and Expression Analysis (LTEA) Assay for MYC using HepaRG (AID 2283518). The method in brief: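 Expression changes were scored by TaqMan qRT-PCR with ACTB, GAPDH and POLR2A normalization. Cultures in serum-free induction medium received duplicate 8-point concentration series, highest 100 uM, for 48 h; DMSO (0.5%) served as baseline.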

Read-out in assay [4]: matrix metalloproteinase-3 (MMP3), MMP3 (gene 4314)
Kind of assay: LTEA_HepaRG_MMP3: Life Technologies and Expression Analysis (LTEA) Assay for matrix metalloproteinase-3 (MMP3) using HepaRG (AID 2283519). The procedure, abridged: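 HepaRG cells (~100,000/well) in serum-free induction medium were dosed in duplicate for 48 h with an 8-point half-log series from 100 uM, 0.5% DMSO. MMP3 mRNA was quantified by Fluidigm TaqMan qRT-PCR, normalized to three housekeeping genes.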

Read-out in assay [5]: Paternally Expressed 10 (PEG10), PEG10 (gene 23089)
The assay is described as follows: LTEA_HepaRG_PEG10: Life Technologies and Expression Analysis (LTEA) Assay for Paternally Expressed 10 (PEG10) using HepaRG (AID 2283520). The procedure, abridged:
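Differentiated HepaRG cells, plated 48 h then switched to serum-free induction medium, were exposed in duplicate for 48 h to eight half-log concentrations topping at 100 uM in 0.5% DMSO. PEG10 mRNA was quantified by TaqMan qRT-PCR, normalised to ACTB, GAPDH and POLR2A.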

Read-out in assay [6]: Nuclear factor NF-kappa-B p105 subunit (Homo sapiens) (UniProt P19838)
Kind of assay: LTEA_HepaRG_NFKB1: Life Technologies and Expression Analysis (LTEA) Assay for Nuclear Factor Kappa B Subunit 1 (NFKB1) using HepaRG (AID 2283521).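 As to outcome: TaqMan qRT-PCR transcript normalised to ACTB GAPDH and POLR2A housekeeping genes.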 The method in brief: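 Differentiated human HepaRG cells in serum-free induction medium with 0.5% DMSO were exposed for 48 h to eight half-log concentrations, top 100 uM, in duplicate. NFKB1 mRNA measured by Fluidigm TaqMan qRT-PCR, normalised to ACTB, GAPDH and POLR2A; bidirectional fit versus DMSO.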

Read-out in assay [7]: Phosphatase and tensin (PTEN), PTEN (gene 5728)
Kind of assay: LTEA_HepaRG_PTEN: Life Technologies and Expression Analysis (LTEA) Assay for Phosphatase and tensin (PTEN) using HepaRG (AID 2283523). The procedure, abridged: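 HepaRG cells, 48 h after plating, exposed in duplicate for 48 h in serum-free induction medium to 8 half-log concentrations up to 100 uM (0.5% DMSO). PTEN mRNA by qRT-PCR, normalized to ACTB, GAPDH, POLR2A; bidirectional fit versus DMSO.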

Read-out in assay [8]: Lipoprotein lipase (LPL), LPL (gene 4023)
Kind of assay: LTEA_HepaRG_LPL: Life Technologies and Expression Analysis (LTEA) Assay for Lipoprotein lipase (LPL) using HepaRG (AID 2283515). The procedure, abridged: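 Differentiated HepaRG cells, plated 48 h, then exposed 48 h in serum-free induction medium to 8 concentrations (top 100 uM, half-log steps) in 0.5% DMSO, duplicate. LPL mRNA measured by qRT-PCR, normalized to ACTB, GAPDH and POLR2A.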

Read-out in assay [9]: Protein phosphatase 2A (PPP2R4), PTPA (gene 5524)
The assay is described as follows: LTEA_HepaRG_PPP2R4: Life Technologies and Expression Analysis (LTEA) Assay for Protein phosphatase 2A (PPP2R4) using HepaRG (AID 2283522). The method in brief: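 Differentiated HepaRG cells in serum-free induction medium were exposed in duplicate for 48 h to eight concentrations, top 100 uM with half-log dilutions, in 0.5% DMSO. PPP2R4 mRNA was quantified by TaqMan qRT-PCR, normalized to ACTB, GAPDH and POLR2A.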

Molecules are shown by their SMILES. Where a structure was tested more than once in an assay, its records may differ in their call. Active and inactive are the calls of the source. The calls were made as follows: active = hit-call score of the fitted dose curve at least 0.9, where 1 is the maximum; inactive = score below 0.9.

Results on 13 molecules are retold here after PubChem BioAssay (EPA / NIEHS).

Nuclear factor NF-kappa-B p105 subunit (Homo sapiens), sequence (P19838 whole entry, looked up): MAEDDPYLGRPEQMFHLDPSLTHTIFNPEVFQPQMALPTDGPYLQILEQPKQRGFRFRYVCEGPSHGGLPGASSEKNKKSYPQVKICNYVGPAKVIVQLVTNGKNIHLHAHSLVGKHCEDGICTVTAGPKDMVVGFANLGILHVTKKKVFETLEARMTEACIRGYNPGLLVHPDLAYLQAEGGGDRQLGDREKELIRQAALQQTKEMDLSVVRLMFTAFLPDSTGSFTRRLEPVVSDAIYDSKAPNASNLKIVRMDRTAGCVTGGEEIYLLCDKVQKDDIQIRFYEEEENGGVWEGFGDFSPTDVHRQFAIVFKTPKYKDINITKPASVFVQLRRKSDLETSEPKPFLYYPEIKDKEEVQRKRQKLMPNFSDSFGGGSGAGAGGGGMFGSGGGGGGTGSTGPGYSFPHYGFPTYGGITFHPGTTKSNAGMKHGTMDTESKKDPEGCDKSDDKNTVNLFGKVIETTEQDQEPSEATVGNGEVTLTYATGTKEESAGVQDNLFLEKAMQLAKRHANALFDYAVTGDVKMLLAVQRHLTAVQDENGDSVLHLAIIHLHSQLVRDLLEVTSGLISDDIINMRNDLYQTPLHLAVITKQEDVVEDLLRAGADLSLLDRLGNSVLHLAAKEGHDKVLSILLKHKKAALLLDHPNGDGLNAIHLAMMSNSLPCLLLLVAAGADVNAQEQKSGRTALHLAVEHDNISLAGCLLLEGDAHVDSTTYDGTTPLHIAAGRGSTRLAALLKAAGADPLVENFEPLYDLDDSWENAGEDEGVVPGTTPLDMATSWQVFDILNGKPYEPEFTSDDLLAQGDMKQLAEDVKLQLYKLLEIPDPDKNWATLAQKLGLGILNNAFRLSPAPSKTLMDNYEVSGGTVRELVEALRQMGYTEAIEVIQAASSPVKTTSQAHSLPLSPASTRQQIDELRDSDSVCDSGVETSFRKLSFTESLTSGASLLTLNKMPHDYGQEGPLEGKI

As for `C[C@]12CC[C@@H]3c4ccc(O)cc4C[C@@H](CCCCCCCCCS(=O)CCCC(F)(F)C(F)(F)F)[C@H]3[C@@H]1CC[C@@H]2O` (stereo not given in full), the concentration at half-maximal activity (AC50) in [1] was 50 µM (active); in assay [2] it was 28.7 µM (active); in assay [3], 0.116 µM (active); with MYC, MYC (gene 4609), 0.0578 µM (active); in assay [4] it was 0.084 µM (active); in assay [5] it was 5.19 µM (active). Also, the AC50 in assay [6] was 0.0508 µM (active). In addition, the result in [7] was inactive.
For the molecule `S=C([S-])NCCNC(=S)[S-].[Mn+2]`, the AC50 in assay [1] was 7.28 µM (active); in assay [8] it was 3.29 µM (active); in [2] it was 2.03 µM (active); with MYC, MYC (gene 4609) it was 8.74 µM (active); in assay [5], 0.302 µM (active); in assay [7], 4.48 µM (active). Further, the outcome in assay [3] and in [4] was inactive.
Turning to `O=C(O)C1(C(=O)Nc2ccc(Cl)cc2Cl)CC1`, the concentration at half-maximal activity (AC50) was 76.2 µM (active) in [1]; 50 µM (active) in [2]; 50 µM (active) in assay [4]; 39.8 µM (active) in assay [5]; 22.9 µM (active) in assay [6]. The outcome was “inactive” in assay [8]; “inactive” in [3]; “inactive” with MYC, MYC (gene 4609); “inactive” in assay [7].
As for `CCCCCOC(=O)COc1cc(N2C(=O)C3=C(CCCC3)C2=O)c(F)cc1Cl`, the outcome was “inactive” in assay [1]; “inactive” in assay [8]; “inactive” in assay [2]; “inactive” in assay [3]; “inactive” in the assay with MYC, MYC (gene 4609); “inactive” in assay [4]. The molecule was classed as inactive in assay [5] and in assay [7].
Regarding `N#CSCSc1nc2ccccc2s1`, the outcome is “inactive” in assay [1]; “inactive” in assay [8]; “inactive” in assay [3]; “inactive” with MYC, MYC (gene 4609); “inactive” in assay [4]; “inactive” in assay [6]. In assay [7], the molecule was called inactive. The half-maximal activity concentration (AC50) in assay [2] is 69.3 µM (active); in assay [5], 50 µM (active).
As for `C=CCOC(Cn1ccnc1)c1ccc(Cl)cc1Cl` (stereo not given), the half-maximal activity concentration (AC50) in [1] is 33 µM (active); in assay [8] it was 13.7 µM (active); in assay [2], 20.5 µM (active); in assay [3] it was 34.4 µM (active); in the assay with MYC, MYC (gene 4609), 36 µM (active); in assay [4], 75.2 µM (active). For the same molecule, the AC50 in assay [5] is 28.4 µM (active). In addition, in [7], the result was inactive.
As for `CSC(=O)c1cccc2nnsc12`, the outcome in [1] is “inactive”; in [8], “inactive”; in assay [2] it was “inactive”; in [3], “inactive”; with MYC, MYC (gene 4609) it was “inactive”; in assay [4], “inactive”. The result in assay [5], in assay [9] and in assay [7] was inactive.
Take `CCN(Cc1c(F)cccc1Cl)c1c([N+](=O)[O-])cc(C(F)(F)F)cc1[N+](=O)[O-]`: the concentration at half-maximal activity (AC50) in [1] was 50 µM (active); with MYC, MYC (gene 4609), 50 µM (active); in [5] it was 15.2 µM (active). Moreover, the molecule was called inactive in [2], in assay [3], in assay [4], in [6] and in [7].
As to `CCCCCCC(C)OC(=O)COc1nc(F)c(Cl)c(N)c1Cl` (stereo not given), the outcome is “inactive” in assay [1]; “inactive” in assay [2]; “inactive” in [3]; “inactive” in the assay with MYC, MYC (gene 4609); “inactive” in assay [4]; “inactive” in assay [5]. The outcome in assay [6] and in assay [7] was inactive.
Turning to `CC(=O)S[C@@H]1CC2=CC(=O)CC[C@]2(C)[C@H]2CC[C@@]3(C)[C@@H](CC[C@@]34CCC(=O)O4)[C@H]12`, the AC50 in [1] is 50 µM (active); in [2], 67.5 µM (active); in assay [3], 76.1 µM (active). For the same molecule, the outcome is “inactive” in assay [8]; “inactive” with MYC, MYC (gene 4609); “inactive” in assay [4]; “inactive” in assay [5]; “inactive” in assay [9]; “inactive” in assay [7].
For the molecule `CCOC(=O)C(C)Oc1ccc(Oc2nc3ccc(Cl)cc3o2)cc1` (stereo not given), the outcome was “inactive” in assay [1]; “inactive” in assay [2]; “inactive” in assay [3]; “inactive” in the assay with MYC, MYC (gene 4609); “inactive” in assay [4]; “inactive” in [5]. Also, the molecule was called inactive in [6] and in assay [7].
Regarding `CCCCOC(=O)C(C)Oc1ccc(Oc2ccc(C(F)(F)F)cn2)cc1` (stereo not given), the outcome in assay [1] was “inactive”; in assay [2] it was “inactive”; in assay [3], “inactive”; in the assay with MYC, MYC (gene 4609), “inactive”; in [4], “inactive”; in [5], “inactive”. Besides, the outcome in assay [6], in assay [9] and in assay [7] was inactive.
As to `CC(C)(c1ccc(O)cc1)c1ccc(O)cc1`, the outcome in assay [1] is “inactive”; in [2], “inactive”; in assay [3], “inactive”; with MYC, MYC (gene 4609), “inactive”; in assay [4] it was “inactive”; in [5], “inactive”. Besides, the call in [6] and in assay [7] was inactive. Further, the concentration at half-maximal activity (AC50) with MYC, MYC (gene 4609) was 9.92 µM (active).
